# Rows were chosen to be rich in hits. Some 22% of all compounds tested hit in one or more screens of this group.
# F-actin modifier – alters cytoskeleton assembly in HUVEC cells; HUVEC TNFa F-actin phalloidin imaging, high content; inhibition, % at 2 µM; hit rate 0.18% among 91,000;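 active = inhibition above the batch mean plus 3 SD and confirmed as a hit by visual image inspection, cut at about 30% in these data, passing the limit was not always enough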
# CYP2C9 act – CYP2C9 (human) activation. recombinant CYP2C9, luciferin-H conversion, luminescence; active compounds read high; factor 1 = untreated enzyme, 0 = blocked. AID 1024. activation factor at 5 µM. hit rate 1.4% among 96,000;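 active = activation factor of 2 or more for CYP2C9 at a 5 µM dose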;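 note: 0 = sulfaphenazole-blocked wells and 1 = vehicle-only wells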
# Target sequence (P11712 whole entry, looked up): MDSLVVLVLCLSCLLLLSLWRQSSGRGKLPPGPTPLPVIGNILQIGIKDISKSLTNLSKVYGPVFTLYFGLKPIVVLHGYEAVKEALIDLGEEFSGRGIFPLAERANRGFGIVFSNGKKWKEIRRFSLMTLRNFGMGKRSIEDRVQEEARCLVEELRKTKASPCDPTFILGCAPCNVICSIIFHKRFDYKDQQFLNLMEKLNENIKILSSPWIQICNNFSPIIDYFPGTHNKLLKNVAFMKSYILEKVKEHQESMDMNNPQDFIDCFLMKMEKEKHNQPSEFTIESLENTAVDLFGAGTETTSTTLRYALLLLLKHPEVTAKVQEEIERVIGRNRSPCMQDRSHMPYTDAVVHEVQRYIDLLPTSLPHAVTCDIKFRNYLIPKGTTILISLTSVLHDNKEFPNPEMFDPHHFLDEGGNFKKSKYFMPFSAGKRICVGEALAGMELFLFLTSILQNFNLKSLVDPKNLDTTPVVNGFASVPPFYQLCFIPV
# CYP2C19 activ – increases human CYP2C19 enzyme activity. recombinant CYP2C19, luciferin-H EGE luminescence; active compounds read high; 0 = fully inhibited enzyme, 1 = untreated enzyme. activation factor at 5 µM. 96,000 tested, under 10 active;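 active = activation factor of at least 2 at 5 µM in the primary screen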;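 note: 0 = wells with 2.5 mM tranylcypromine and 1 = vehicle-only wells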
# CYP2C9 inh – blocks human cytochrome P450 2C9; CYP2C9 Supersomes, luciferin-H conversion, luminescence; inhibition, % at 5 µM; hit rate 20% among 96,000; AID 777;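 active = blocking of liver enzyme CYP2C9 beyond about 50% at 5 µM, limit read from the data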
# E-sel TNF inh – TNF alpha driven E-selectin expression inhibition; HUVEC TNFa-induced E-selectin immunofluorescence, high content; inhibition, % at 2 µM; hit rate 0.71% among 120,000; AID 1246;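 active = inhibition above the batch mean plus 3 SD, and confirmed as a hit on visual image review, cut at about 43% in these data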;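 note: 0% = TNF-stimulated DMSO wells and 100% = unstimulated control wells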
# CYP2C19 inhib – inhibitors of human CYP2C19; P33261; CYP2C19 Supersomes, luciferin-H EGE luminescence, 30 min; inhibition, % at 5 µM; hit rate 21% among 96,000;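 active = CYP2C19 inhibition above a set limit at 5 µM in the primary screen, cut at about 50% in these data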;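 note: plate controls were negative control wells for no effect and 2.5 mM tranylcypromine positive control for full effect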
# An asterisk follows results filed as active; . = no result given.
SMILES,F-actin modifier,CYP2C9 act,CYP2C19 activ,CYP2C9 inh,E-sel TNF inh,CYP2C19 inhib
COc1cc(C(=O)NCC(C)C)c([N+](=O)[O-])cc1OC,-12,1.2,1.2,-18,-58,-19
O=C(Nc1cc2c(oc1=O)CCCC2=O)c1ccccc1,0,1,0.9,5,2,13
c1ccc(-c2nn3c(Cn4nnc5ccccc54)nnc3s2)nc1,4,0.6,0.2,39,16,78*
CC(=O)N1CCN(Cc2cc(=O)n3cc(Cl)c(C)c(Cl)c3n2)CC1,.,1.2,1,-20,-9,-5
CCOC(=O)N1CCC(NC(=O)c2ccc(CS(=O)(=O)c3c(Cl)cccc3Cl)o2)CC1,.,0.3,1.1,66*,-26,-7
Cc1ccc(CNC(=O)CCOc2ccc(C(C)(C)C)cc2)cc1,3,0.8,0.7,24,-16,26
O=C(N/N=C/c1c[nH]c2ccccc12)c1ccn(Cc2ccc(Cl)cc2)n1,6,1,0.4,2,-48,65*
CC1(C)Cc2cccc(OCC(=O)Nc3cc(C(F)(F)F)ccc3N3CCOCC3)c2O1,21,0.5,0.8,51*,8,19
COc1cc2cc(CN(Cc3nnnn3Cc3ccco3)C3CCCCC3)c(=O)[nH]c2cc1OC,36,0.9,0.8,12,.,18
COCCn1nnnc1SCC(=O)c1ccc(F)cc1,2,.,.,.,.,.
CN(C)S(=O)(=O)N1CCc2ccccc2C1,-31,2.4*,0.3,-136,-19,66*
COC(=O)C(C)Sc1nnc2n(-c3cccc(C)c3)c(=O)c3c4c(sc3n12)CCCC4 (stereo not drawn),.,1.1,1.1,-13,-26,-14
O=C(Nc1nc2ccccc2[nH]1)c1ccc(F)cc1,6,0.9,0.7,14,.,33
O=C(O)c1cc(-c2ccc(N3CCOCC3)cc2)nn1-c1ccc(F)cc1,.,.,.,.,0,.
CCOC(=O)c1sc(-c2ccc(F)cc2)cc1N,-4,0.2,0.1,83*,-9,90*
CCn1c(SCCC#N)nnc1-c1ccncc1,-10,1,0.6,2,-4,44
COc1ccccc1CC(=O)Nc1ccc(-c2noc(COc3cccc(C)c3C)n2)cc1,3,0.4,0.8,63*,-9,25
CN(CC(=O)Nc1ccccc1Cl)C(=O)COC(=O)CNC(=O)c1ccc(Br)o1,-16,.,.,.,-4,.
O=C(Nc1ccc(OCC(F)(F)C(F)F)c(C(F)(F)F)c1)c1ccccc1O,7,1.3,0.7,-29,-66,26
COc1ccc(CCN(Cc2cccs2)S(=O)(=O)c2ccc(-n3cnnn3)c(OC)c2)cc1OC,10,0.4,0.5,55*,-23,50*
O=C(NC1CCCCC1)C(c1ccc2ncccc2c1)N(Cc1ccc(F)cc1)C(=O)c1cccs1 (stereo not drawn),-40,0.2,0.3,84*,-14,66*
CCN(CC)S(=O)(=O)c1cc([N+](=O)[O-])ccc1NNC(=O)Nc1ccc(Cl)c(Cl)c1,-4,0.3,0.9,74*,19,12
COc1ccc2c(c1)c(CC(=O)Nc1ccc(C)cc1)c(C)n2C(=O)c1ccc(Cl)cc1,-3,0.1,0.3,89*,-11,69*
CC(=O)Nc1ccccc1OCc1nnc(-c2cccs2)o1,3,0.6,0.8,36,7,24
COC(=O)C1=C(C(=O)OC)SC2(S1)C(C(=O)OC)=C(C(=O)OC)SC1=C2c2cccc(C)c2NC1(C)C,11,0.1,0.1,88*,-1,85*
SMILES,F-actin modifier,CYP2C9 act,CYP2C19 activ,CYP2C9 inh,E-sel TNF inh,CYP2C19 inhib
O=C1c2ccccc2C(=O)C1Cc1cccc2ccccc12,12,0.3,0.7,66*,-5,31
Cc1ccc(-c2csc(C3C(N)=NC(S)=C(C#N)C34CCCCC4)n2)cc1 (stereo not drawn),4,0.1,0.5,89*,4,50
COC(=O)c1c(NS(=O)(=O)Cc2ccccc2)sc2c1CCCC2,-11,0,0.1,96*,-4,93*
O=C(COC(=O)Cc1ccc(Cl)cc1)Nc1ccc(OC(F)F)cc1,.,.,.,.,6,.
CC(=O)N1CCN(c2ccc(NCc3ccc(C)cc3)cc2)CC1,33,0.5,0.6,54*,-3,44
Cc1c2c(nc3nc4ccccc4n13)CC(C)(C)CC2=O,0,0.9,0.7,6,3,30
Cc1cc(C(=O)Nc2sc3c(c2C#N)CCC(C)C3)no1 (stereo not drawn),-28,0.2,0.9,76*,-8,6
Cc1cc(C)n(S(=O)(=O)/C=C/c2ccccc2)n1,-7,1.2,0.3,-24,-9,74*
CCCC1CCC(C(=O)Nn2cnc3ccccc3c2=O)CC1 (stereo not drawn),5,0.4,0.4,56*,-9,58*
O=C(Nc1ccc2c(c1)OCO2)c1ccc[n+]([O-])c1,6,.,.,.,-20,.
CCC(=O)Nc1cccc(NC(=O)COc2ccc(OC)cc2)c1,-2,1.5,0.6,-51,-7,36
O=C(c1ccc(NC(=S)Nc2ccc(Cl)c(Cl)c2)cc1)N1CCCC1,.,.,.,.,-7,.
Nc1n[nH]c(S(=O)(=O)CCCc2ccccc2)n1,-35,0.7,0.3,34,20,70*
O=S(=O)(Cc1cc(Cl)nc(-c2ccncc2)n1)c1ccccc1,.,.,.,.,1,.
COc1ccc2cc(/C=N/NC(=O)c3ccc(CN(c4cccc(Cl)c4Cl)S(C)(=O)=O)cc3)c(Cl)nc2c1,.,.,.,.,19,.
CC(=O)Nc1ccccc1OCC(=O)c1cc(C)n(Cc2cccs2)c1C,.,0.7,0.2,32,-35,80*
Cn1ncc(C#N)c1/N=C/N(Cc1ccccc1)Cc1ccccc1,-6,0,0,99*,5,95*
CCOC(=O)c1sc2ccccc2c1OC(=O)c1ccccc1OC,.,.,.,.,15,.
O=C(Cc1ccc(F)cc1)NCCc1ccccc1,-15,0.5,0.3,50*,11,68*
COc1ccc(CNC(=S)Nc2cc(C)ccc2C)cc1,-4,0.8,0,16,-32,98*
COc1cc2c(cc1OC)C1=C(C#N)CCC(=O)N1CC2,1,.,.,.,8,.
CCOC(=O)CN(C(=O)CSc1nnc2c(n1)[nH]c1c(C)cc(C)cc12)c1ccccc1,-5,1,0.9,4,-49,8
CCc1ccc(/C=C/C(=O)C2C(=O)c3ccccc3C2=O)cc1,-36,0.4,1,60*,3,1
COc1ccccc1/C=C/C(=O)NC(=S)N(C)C1CCCCC1,.,2.6*,0.9,-164,9,14
O=[N+]([O-])c1ccccc1/C=C/C=N/n1c(-c2ccccc2)n[nH]c1=S,.,.,.,.,-5,.
N#Cc1nc(COc2ccc(Br)cc2)oc1N1CCCCCC1,5,0.6,0.8,42,8,21
CCCC(=O)Nc1ccc(C(=O)NCC2CCCO2)cc1 (stereo not drawn),-1,0.8,0.9,19,1,7

# Screening results from PubChem.
